# Compounds without any hit were thinned out: in the full panel of roughly 83,000, 20% have a hit.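 Negative percent growth values reflect cell death: -40 means 40% of the cells present at the start died, and -100 means all died.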 Unmarked numbers belong to inactive results. Calls of active or inactive are those of the source. The calls were made as follows: active = growth percent below 10; inactive = the rest.
# Columns and labels:
# Assay in all cases: NCI-60 one-dose screen, 48 h (100 = growth as untreated, 0 = no growth, -100 = all killed)
# Conditions in all cases: 10 µM
# [1] = test system: HCT-15 colon
# [2] = test system: HT29 colon
# [3] = test system: SNB-75 CNS
# [4] = test system: SNB-19 CNS
# [5] = test system: U251 CNS
# [6] = test system: PC-3 prostate
# [7] = test system: SK-MEL-5 melanoma
# [8] = test system: UACC-62 melanoma
# [9] = test system: LOX IMVI melanoma
# [10] = test system: SK-MEL-28 melanoma
# [11] = test system: SK-MEL-2 melanoma
# [12] = test system: EKVX NSCLC
# [13] = test system: SN12C renal
# [14] = test system: UO-31 renal
# [15] = test system: TK-10 renal
# [16] = test system: ACHN renal
# [17] = test system: CAKI-1 renal
# [18] = test system: A498 renal
# [19] = test system: CCRF-CEM leukemia
# [20] = test system: MOLT-4 leukemia
SMILES,growth [1],growth [2],growth [3],growth [4],growth [5],growth [6],growth [7],growth [8],growth [9],growth [10],growth [11],growth [12],growth [13],growth [14],growth [15],growth [16],growth [17],growth [18],growth [19],growth [20]
Cc1cc(C)nc(NS(=O)(=O)c2ccc(N/C(N)=N/c3nccc(-c4cccs4)n3)cc2)n1,97.4%,108%,78.6%,100%,102%,86.6%,96.2%,96.3%,77.8%,106%,108%,83.5%,96.9%,59.1%,117%,94.8%,74.2%,117%,95%,96.8%
O/N=C(\CSc1nnc(-c2c[nH]c3ccccc23)n1-c1ccccc1)c1ccc(Br)cc1,-92.8% (active),-76.9% (active),-19.9% (active),-9.28% (active),9.73% (active),-64.4% (active),-24.5% (active),-90.5% (active),-87.4% (active),-26.3% (active),-66.3% (active),-63.3% (active),-77.2% (active),3.58% (active),-82.8% (active),-83.5% (active),-94.3% (active),62.2%,–,-19.2% (active)
COc1cc(C2CC(c3ccc(C)cc3)=Nc3c(N)nc(N)nc3N2)ccc1Oc1nc(Nc2ccc(F)cc2)nc(N(C)C)n1 (stereo not given),14.9%,9.46% (active),104%,66.7%,52.2%,45.6%,-100% (active),77.7%,-77.8% (active),88.3%,72.9%,70.1%,68.6%,53.3%,101%,47.1%,49.4%,96.5%,–,13.2%
O/N=C(\CSc1nnc(-c2c[nH]c3ccccc23)n1-c1ccccc1)c1ccc(Cl)cc1,-48.1% (active),4.47% (active),48%,17.4%,30.5%,-38% (active),21.2%,-43.2% (active),-89.3% (active),21.2%,20.1%,2.05% (active),-16.2% (active),34.4%,-23.2% (active),3.34% (active),-10.7% (active),83.7%,–,-7.37% (active)
CCCCCCCCCCCCCCCCCCCC(=O)NCCc1c[nH]c2ccc(OC(=O)NOCCOCCOCCOCCOCCOCCOCCOCCOCCOCCOCCOCCOCCOCCOCCOCCOCCOCCOCCOCCOCCOCCOC)cc12,77.7%,-71.8% (active),37.3%,22.3%,-16.8% (active),6.43% (active),-16.3% (active),-69.4% (active),-90.7% (active),-2.99% (active),-68.5% (active),35.6%,-17.4% (active),61.8%,51.2%,40.7%,7.27% (active),63.1%,–,-11.7% (active)
CCCCCCCCCCCCCCCCCCCC(=O)NCCc1c[nH]c2ccc(O)cc12,96.2%,121%,129%,104%,99%,73.4%,110%,99.7%,76.7%,106%,107%,101%,84.9%,71.9%,118%,98.8%,105%,118%,–,71.2%
O=C(CSc1nnc(-c2ccc3nc(-c4ccc(Cl)cc4)[nH]c3c2)o1)Nc1ccc(Br)cc1,-64.2% (active),-15.8% (active),5.11% (active),-26.6% (active),-63.9% (active),5.11% (active),-36.9% (active),-90.8% (active),-100% (active),-94.4% (active),-69.6% (active),27.9%,-89.2% (active),21.9%,86%,-62.5% (active),-27.8% (active),66.1%,6.06% (active),-0.919% (active)
O=C1CCC(N2Cc3cc(NC(=O)COc4ccccc4)ccc3C2=O)C(=O)N1 (stereo not given),25.4%,79.5%,46.4%,66.7%,86.8%,37.7%,74.2%,84.4%,108%,95.9%,98.3%,78.6%,73.6%,28.5%,66%,91.9%,92.3%,75.1%,22.7%,11.5%
C/C(=C\CC/C=C(\C)CC/C=C(\C)CC[C@@H](O)C(C)(C)O)CC/C=C(\C)CC[C@@H](O)C(C)(C)O,21.1%,-67% (active),70.2%,61.4%,33.2%,7.84% (active),-16.3% (active),46.2%,28.7%,38%,52.1%,34.5%,12%,30.5%,64.6%,37.5%,47.4%,73.6%,–,0.465% (active)
O=C1CCC(N2Cc3cc(CC(=O)Nc4ccc(N5CCCCC5)cc4)ccc3C2=O)C(=O)N1 (stereo not given),7.29% (active),77.4%,55.7%,49.2%,88.6%,26.7%,38.8%,78.1%,105%,76.4%,74.7%,83.4%,46.7%,21%,67.5%,92.4%,87.6%,12.7%,–,-7.39% (active)
CNCc1cccc2c1OCCCCCC[C@@](C)(O)CC1(CC1)S(=O)(=O)c1ccc(cc1)-c1cnc(N)c(n1)C(=O)N2,-96.6% (active),-87% (active),-93.8% (active),-97.4% (active),-83.8% (active),-59% (active),-100% (active),-90.8% (active),-100% (active),-93.6% (active),-98.7% (active),-97.4% (active),-93.9% (active),-96.8% (active),-92% (active),-100% (active),-94.6% (active),-94.5% (active),–,-44.5% (active)
N#C/C(=C\c1ccc(N(c2ccccc2)c2ccccc2)cc1)C(N)=O,65.1%,30.5%,95.4%,77%,32.5%,61%,31.2%,-47.3% (active),79%,104%,23.5%,90.2%,90.5%,49.9%,-37.7% (active),88%,-24% (active),-99.8% (active),59.9%,56%
O=C(c1ccc(O)cc1)C1[C@H](c2ccc(Br)cc2)[C@@H](c2ccccc2)NC12C(=O)Nc1ccccc12 (stereo not given in full),24.6%,-9.34% (active),46.5%,47.8%,22%,32.1%,30.1%,50.9%,-96.9% (active),78.5%,55.7%,28%,23.5%,18.9%,35.9%,6.89% (active),22.6%,37%,36.3%,16.3%
O=C(O)CCCCCCCCCCN1C(=O)/C(=C/c2cnc(-c3ccccc3)s2)SC1=S,80.7%,126%,124%,100%,59.5%,95%,93.1%,76.4%,32.1%,97.4%,93.2%,52.8%,30.1%,77.5%,150%,70.3%,61.6%,99.8%,–,39.1%
O=S(=O)(Nc1ncccn1)c1ccc(-n2c(-c3ccc(Br)cc3)nc(-c3ccccc3)c2-c2ccccc2)cc1,22.5%,41.8%,26.5%,23.3%,30.8%,22.3%,25.3%,34.3%,32.2%,29.3%,56.8%,16.1%,35.9%,20.1%,56.7%,38.5%,23.7%,-1.34% (active),18.6%,22.4%
CC(=O)Nc1ccc(-c2cn(-c3cccc(C(=O)Nc4ccc(F)c(C(F)(F)F)c4)c3)nn2)cn1,20.7%,6.65% (active),119%,43.8%,-47.8% (active),43.1%,86.1%,55.9%,8.57% (active),60.3%,88.9%,79.9%,13.4%,123%,109%,56.4%,74.1%,114%,–,36.9%
